# Only some compounds are listed: those with a hit (about 3.5% of all), similar ones and a draw of the others.
# MITF primary – inhibitors of human MITF. O75030. AlphaScreen MITF homodimerization, bead proximity signal. inhibition, % at 2.6 µM. hit rate 0.91% among 650,000; in the data active = inhibition above about 50%;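 also: 0% = vehicle wells with protein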
# TEAD-YAP block – TEAD-YAP interaction inhibition. HEK-TIYL cells, TEAD-Gal4/YAP UAS-luciferase luminescence. inhibition, % at 9.12 µM. hit rate 1.4% among 640,000. AID 1259422; in the data active = inhibition above about 32%;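 also: 0% = median of test compound wells and 100% = reference inhibitor wells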
# FBW7 act – human FBW7 E3 ligase activation, primary screen; Q969H0; AlphaScreen FBW7–phospho-cyclin E peptide binding, activator screen; normalized activity (activation), % at 26.1 µM; hit rate 0.13% among 650,000; AID 1259310; in the data active = normalized activity above about 1.9%;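 also: purified mutant Fbw7 with reduced substrate affinity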
# Target sequence (Q969H0 whole entry, looked up): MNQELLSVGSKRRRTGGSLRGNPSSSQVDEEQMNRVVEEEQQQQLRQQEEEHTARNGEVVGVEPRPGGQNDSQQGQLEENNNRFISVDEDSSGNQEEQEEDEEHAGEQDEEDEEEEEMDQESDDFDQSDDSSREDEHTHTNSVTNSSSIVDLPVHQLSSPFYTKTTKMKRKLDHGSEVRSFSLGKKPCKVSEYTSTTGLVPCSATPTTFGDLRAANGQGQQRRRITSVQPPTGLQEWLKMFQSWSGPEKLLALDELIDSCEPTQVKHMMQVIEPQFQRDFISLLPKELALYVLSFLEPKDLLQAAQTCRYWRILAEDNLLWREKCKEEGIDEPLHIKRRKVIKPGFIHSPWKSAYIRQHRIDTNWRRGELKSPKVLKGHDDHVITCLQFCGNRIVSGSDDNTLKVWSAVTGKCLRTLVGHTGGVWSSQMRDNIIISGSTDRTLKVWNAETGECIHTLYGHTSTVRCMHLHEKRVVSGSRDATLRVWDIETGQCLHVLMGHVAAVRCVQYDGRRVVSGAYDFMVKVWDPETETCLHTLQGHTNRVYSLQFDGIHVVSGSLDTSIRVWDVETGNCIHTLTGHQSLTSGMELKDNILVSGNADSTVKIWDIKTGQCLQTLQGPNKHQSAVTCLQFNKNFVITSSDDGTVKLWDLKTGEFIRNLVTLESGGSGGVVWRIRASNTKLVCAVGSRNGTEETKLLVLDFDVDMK
# GPR151 activ – human GPR151 activation | Q8TDV0 | PathHunter beta-arrestin GPR151 cells, luminescence | activation, % at 11.2 µM | hit rate 1% among 650,000 | AID 1508602; in the data active = activation above about 4.9%;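 also: 0% = median of compound wells and 100% = cells with positive control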
# * marks the source's active call; other numbers are inactive results.
SMILES,MITF primary,TEAD-YAP block,FBW7 act,GPR151 activ
O=C(Nc1nc2ccc(S(=O)(=O)N3CCOCC3)cc2s1)C1CCCO1 (centres undefined),-1,1,0,0
Cc1cc(O)c(C)c(O)c1/C=N\NC(=O)CNC(=O)C(c1ccccc1)c1ccccc1,17,33*,0,0
CCS(=O)(=O)C1=NN2C(=N)/C(=C\c3ccc(Br)o3)C(=O)N=C2S1,78*,0,-1,0
CCN(CC)c1ccc2nc3c4ccccc4c(=O)cc-3oc2c1,8,34*,0,2
CCN1/C(=C/c2ccc3ccc(C)cc3[n+]2C)Sc2ccccc21,20,90*,0,2
O=c1nc(N/N=C/C=C/c2ccccc2)cn[nH]1,7,50*,0,-3
COc1cccc(C(=O)Nc2ccc(Oc3ccc4c(c3)C(=O)NC4=O)cc2)c1,7,51*,0,-1
COc1ccccc1CN1CCN(C(c2nnnn2Cc2ccccc2)C(C)C)CC1 (centres undefined),-8,4,0,1
COc1cc(/C=N\NC(=O)Cc2cccn2C)ccc1OCc1ccccc1,26,-10,0,-2
Cc1cc(C(=O)N/N=C/c2cc([N+](=O)[O-])ccc2O)c2ccccc2n1,102*,17,0,0
CCOC(=O)c1cccc(NC(=O)/C=C/c2ccccc2[N+](=O)[O-])c1,6,33*,0,1
CC(C(=O)Nc1ccncc1)c1ccc([N+](=O)[O-])cc1 (centres undefined),0,33*,1,4
COc1ccc(C2CC(c3ccc(Cl)cc3)=NN2S(=O)(=O)c2ccc(C)cc2)cc1 (centres undefined),7,-2,0,3
COc1cc(NC(=O)c2cccc(-c3cccc(C(C)=O)c3)c2)cc(OC)c1OC,-2,30,0,3
O=C(/C=C/c1ccco1)Nc1cccc2ccccc12,13,-17,0,-1
O=C(O)CCC(=O)N1CCC(O)(c2ccc3c(c2)OCO3)CC1,-1,-2,0,0
COc1cccc(C2=CC(c3cc(OC)c(OC)c(OC)c3)n3nnnc3N2)c1 (centres undefined),7,57*,0,-1
CCOCc1cc(CN2CCN(c3ccccc3OC)CC2)c(O)c2ncccc12,91*,10,-1,0
Cc1cccc2c1CC(C)(C)NC2=S,5,4,0,-1
NC(=O)c1ccc(NC(=O)CSc2nc3[nH]ncc3c(=O)[nH]2)cc1,12,15,0,1
CCOC(=O)c1sc2ncnc(Nc3ccc(C)cc3C)c2c1C,4,55*,0,0
CC(=O)c1c(C)[nH]c(C(=O)N2CCN(c3ccccc3F)CC2)c1C,6,4,0,0
COc1ccccc1NC(=O)Cc1nn(C)c(=O)c2ccccc12,13,36*,0,0
CC(C)CC(c1nnnn1CC1CCCO1)N1CCN(c2ccc(F)cc2)CC1 (centres undefined),1,12,0,1
CCOc1ccc(NC(=O)c2ccc(O)cc2)cc1,1,64*,1,-3
SMILES,MITF primary,TEAD-YAP block,FBW7 act,GPR151 activ
Cc1nc2ccccc2n1Cc1nnc(-c2ccccc2)o1,4,40*,0,2
COC(=O)Nc1nc2ccc(C(=O)c3ccccc3)cc2[nH]1,-5,33*,1,3
O=C(Nc1ccc([N+](=O)[O-])cc1)Nc1ccon1,16,62*,0,1
O=C(OCC(=O)N1c2ccccc2Sc2ccccc21)c1ccc([N+](=O)[O-])o1,3,8,0,2
O=CC12c3ccccc3C(c3ccccc31)C1C(=O)N(c3ccc(Cl)cc3)C(=O)C12 (centres undefined),0,44*,0,0
Cc1[nH]nc2ccc(Nc3nccc(-c4cncc(N5CCOCC5)c4)n3)cc12,12,77*,0,1
Cc1cc(C)nc(N/N=C/c2sc(N3CCOCC3)nc2-c2ccccc2)n1,5,46*,0,2
Oc1cc(O)c2c(c1)O[C@H](c1cc(O)c(O)c(O)c1)[C@H](O)C2,87*,-6,0,0
CC(C)(C)NCCOCCOc1ccccc1I,25,2,0,1
COc1cccc(NS(=O)(=O)c2ccc(OC)c(Cl)c2Cl)c1,4,12,0,0
COc1cccc(N(C(=O)c2csnn2)C(C(=O)NC(C)(C)C)c2ccccc2)c1 (centres undefined),-11,10,0,2
CCOC(=O)c1[nH]c2c([N+](=O)[O-])cc(OC)cc2c1-c1ccccc1,13,3,0,0
COC(=O)c1ccc(Oc2c(C(F)(F)F)oc3cc(O)ccc3c2=O)cc1,4,-2,0,0

# Bioassay records: PubChem BioAssay, The Scripps Research Institute Molecular Screening Center
